# The campaign covered roughly 240,000 compounds. About 15 (0.006%) were called active. A selection follows. A number with no mark means an inactive call. Calls follow the shape of the dose curve; as a rule, active = well fitted inhibition curve with a large enough effect; inconclusive = small, poorly fitted or top-dose-only effect, or effect the other way, or another doubt; inactive = no such curve, though single readings can be large or run the other way.
# Target: Lysosomal alpha-glucosidase (Homo sapiens) (UniProt P10253)
# Assay: qHTS Assay for Inhibitors and Activators of Human alpha-Glucosidase From Spleen Homogenate;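 also: 0% = enzyme with vehicle and -100% = no enzyme basal signal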
# Settings: 4-MU-alpha-glucoside fluorescence; series mostly up to 79.9 µM; activity change, negative = inhibition: at the top concentration
# Source text: NIH Chemical Genomics Center [NCGC] NIH Molecular Libraries Probe Production Centers Network [MLPCN] MLPCN Grant: R03 MH084841-01 Assay Submitter (PI): Wei Zheng NCGC Assay Overview: Alpha-glucosidase is responsible for the hydrolysis of terminal, non-reducing 1,4-linked alpha-D-glucose residues, which releases alpha-D-glucose. It is a lysosomal hydrolase that is required for the degradation of a small percentage (1-3%) of cellular glycogen in humans. Deficiency of this enzyme results in glycogen-storage disease type II (GSDII), also referred to as Pompe disease, an autosomal recessive disorder. Structurally normal glycogen is accumulated in the lysosomes and cytoplasm in affected patients, primarily in muscle tissues. Excessive glycogen storage within lysosomes may interrupt normal functioning of other organelles and leads to cellular injury. In turn, this leads to enlargement and dysfunction of the entire organ involved (eg: cardiomyopathy and muscle weakness). It has been reported that the improper folding and trafficking of alpha-glucosidase resulting from genetic mutations may account for a significant number of Pompe patients. […] We optimized this alpha-glucosidase assay in 1536-well plate format for identification of novel small molecule inhibitors or activators with structures other than the sugar analogs in order to develop new pharmacological chaperones. In particular, this assay is directed towards discovering compounds active in a more natural setting, tissue homogenate, that may have been missed by screens of the purified enzyme under more stringent conditions.
# NCGC Assay Protocol Summary: This is a fluorogenic enzyme assay with 4-methylumbelliferyl-alpha-D-glucopyranoside as the substrate and human spleen homogenate containing alpha-glucosidase as the enzyme preparation. Upon hydrolysis of this fluorogenic substrate, the resulting product, 4-methylumbelliferone (which excites at 365 nm and emits at 440 nm) can be detected by a fluorescence plate reader. Data were normalized to the controls for basal activity (without enzyme) and 100% activity (with enzyme). The AC50 values were determined from concentration-response data modeled with the standard Hill equation. Assay buffer: 50 mM citric acid (titrated with potassium phosphate to pH 5.0), 0.01% Tween-20 (pH 5.0 is an optimal condition for this enzyme assay) 1536-well assay protocol for the alpha-glucosidase from human spleen homogenate: (1) Add 2 ul/well spleen homogenate (1 ug) (2) Add 23 nL compounds in DMSO solution. The final titration was 0.5 nM to 58 uM. (3) Add 2 ul of substrate (1 mM final) (4) Incubate at 37 C for 40 min (5) Add 2 ul stop solution (1M NaOH and 1M Glycine mixture, pH 10) (6) Detect the assay plate in a ViewLux plate reader (PerkinElmer) with Ex=365 nm and Em=440nm. Keywords: Alpha-glucosidase, Pompe Disease, pharmacological chaperone, chaperone therapy, high throughput screening, alpha-glucosidase inhibitor, MLSMR, MLSCN, NIH Roadmap, qHTS and NCGC
Compound,"activity change, negative = inhibition",outcome
NC1CCN(O)C1=O (stereo unspecified),-4.38%,
CN1CCN2c3ccccc3Cc3ccccc3[C@@H]2C1,,inactive
C=C1CCN(C(CC(C)C)C(=O)N2CCOCC2)S(=O)(=O)c2ccccc21 (stereo unspecified),-3.94%,
CCN(CC)/[N+]([O-])=N/Oc1cc(O/[N+]([O-])=N/N2CCCC2CO)c([N+](=O)[O-])cc1[N+](=O)[O-] (stereo unspecified),13.4%,
Cc1cccc([C@H]2[C@@H]3C=CC[C@@H](C)[C@@H]3C(=O)N2Cc2ccccc2)c1,5.28% [at 119 µM],
CCOC(=O)C1=C(C)c2ccccc2OC1C(=O)OCC (stereo unspecified),-1.48% [at 119 µM],
O=C(O)CCn1c(O)c(C=C2N=c3ccccc3=N2)sc1=S,5.64%,
COc1cc(OC)c2c(c1C(CCN1CCCCC1)c1ccc(N(C)C)cc1)OC(=O)CC2c1ccc(N(C)C)cc1 (stereo unspecified),-1.04%,
O=C1CN(Cc2ccccc2)S(=O)(=O)c2ccccc21,4.09%,
Cc1cc(=O)oc2cc(NC(=O)C3CC(=O)N(Cc4ccccc4)C3)ccc12 (stereo unspecified),-3.26%,
Cc1c(CN2CCC(CO)(CCOc3ccccc3)CC2)[nH]c2ccc(Cl)cc12,-2.21%,
CC(C)=CCN1CCC2(CCc3ccccc32)CC1,2.89%,
CC(CNc1ccc([N+](=O)[O-])cc1)NC(=O)c1ccccc1Br (stereo unspecified),-6.77%,
CC1CCN(S(=O)(=O)c2ccc3ncn(CC(=O)N(C)C4CCCCC4)c(=O)c3c2)CC1,-4.28%,
OC(COCC1COc2ccccc2O1)CN1CCN(c2ccc(F)cc2)CC1 (stereo unspecified),-10.7%,
C=C(C)C(=O)c1ccc(F)cc1,6.52%,
CC[C@H](C)[C@H](NC(=O)[C@@H](N)CCC(=O)O)C(=O)N[C@@H](CC(C)C)C(=O)N[C@@H](CC(=O)O)C(=O)N[C@H](C(=O)N1CCC[C@H]1C(=O)N[C@@H](CO)C(=O)N[C@H](C(=O)O)[C@@H](C)O)C(C)C,5.13%,
H-EHIPA-OH,3.99%,
O=C(NCCCCc1ccccc1)C1CC(c2ccc([N+](=O)[O-])cc2)=NO1 (stereo unspecified),3.76%,
COc1ccccc1-c1nnc(NC(=O)c2ccc3ncsc3c2)o1,2.72%,
CN1CCN(c2cc3c(cc2F)c(=O)c(C(=O)O)cn3CCF)CC1,2.34%,
CCOC(OCC)OCC,-1.22%,
Oc1ccc(-c2c(-c3ccccc3)nn3c(C(F)(F)F)cc(C(F)(F)F)nc23)cc1,3.91%,
O=C(NCCCNc1ccc([N+](=O)[O-])cc1Cl)c1ccccc1F,-9.07%,
COCCCNC(=S)N1CCCC(c2nc3cc(C)c(C)cc3[nH]2)C1 (stereo unspecified),-4.36%,
Brc1ccc2ncnc(NCc3cccnc3)c2c1,7.88%,

Compound,"activity change, negative = inhibition",outcome
CCCC1=Nc2cc(C(=O)NCc3ccco3)ccc2Sc2ccccc21,-5.63%,
CCOC(=O)c1c(C)n(C)c2ccc(OC)c(NS(=O)(=O)CC)c12,-20%,
C/C=C(\C)C(=O)NCCN1C2=NC[C@H](Cc3ccc(O)cc3)N2C[C@@H]1Cc1ccc(OC)cc1,2.08%,
COc1ccc(C2=Nn3c(nnc3-c3ccccc3O)SC2)cc1,-1.69%,
Cn1ccc(=NC=C(C#N)C#N)c2ccccc21,-4.74%,
COc1ccc(C2=NN(C(=O)c3cccnc3)C(c3ccccc3)C2)cc1 (stereo unspecified),-4.5%,
Cc1cc(N(C)C)nc(Cl)n1,2.22%,
O=C(CSc1cccc[n+]1[O-])c1ccc(-c2ccccc2)cc1,-7.13%,
COc1cccc(CC2(CO)CCN(Cc3cnc(-c4cccc(C)c4)nc3)CC2)c1,3.73%,
O=C(Nc1ccccc1F)c1ccccc1-c1ccc(C(F)(F)F)cc1,-4.73%,
O=[N+]([O-])c1ccccc1SNc1ccccn1,0.477%,
N#Cc1cccc(CS(=O)(=O)c2nnnn2-c2cc(C(F)(F)F)cc(C(F)(F)F)c2)c1,2.12%,
FC(F)(F)c1cccc(-c2cc3ccccc3nc2N2CCCC2)c1,-3.49%,
O=C(Nc1ccc(Cl)cc1)/C(=C1\CCCN1)[N+](=O)[O-],0.902%,
Cc1noc(C)c1-c1ccc2ncnc(NCc3ccc4[nH]ccc4c3)c2c1,10.6%,
COc1ccc(Cl)cc1NC(=O)COC(=O)C(CC(C)C)N1C(=O)C2CC=CCC2C1=O (stereo unspecified),1.56%,
O=C(CCl)Nc1cccc(CP(=O)(c2ccccc2)c2ccccc2)c1,5.31%,
Cc1ccc(CNC(=O)C2(C(F)(F)F)C/C(=C\Cc3ccccc3)CCCO2)o1 (stereo unspecified),0.641%,
CCCN1CCC(=O)N(C(CSc2ccc(C)cc2)Cc2ccccc2)CC1 (stereo unspecified),-7.66%,
COC(=O)Cn1cc(/C=C/[N+](=O)[O-])c2ccccc21,3.39%,
O=C(NCc1ccccn1)[C@]1(C(F)(F)F)C[C@H](CCc2ccccc2)CCCO1,-5.69%,
CC(C)[C@@H]1NC(=O)[C@H](Cc2ccccc2)NC(=O)[C@@H](CC(=O)O)NC(=O)CNC(=O)[C@H](CCCNC(=N)N)NC1=O,5.67%,
COC(=O)[C@@]1(Cc2ccc(OC)cc2)[C@H]2c3cc(C(=O)N4CCCC4)n(Cc4ccc(OC(F)(F)F)cc4)c3C[C@H]2CN1C(=O)c1ccccc1,6.25%,
COc1ccc(C2/C=C\CN(Cc3ccco3)C(C)C(=O)N2Cc2ccc(F)cc2)cc1 (stereo unspecified),2.13%,
COc1cc2c(cc1OC)C(/C=C/c1ccco1)=NCC2,1.23%,
